Tg IFNy HTS: T. gondii growth inhibition under IFN-gamma. hit rate 3.8% among 69,000. AID 1259416. activity change, negative = inhibition, % (no concentration beside the values). Toxoplasma gondii growth in IFN-gamma-treated host cells; active compounds read low; in the data active = activity change below about -70%, passing the limit was not always enough;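 also: host cells are HeLa cells infected with Toxoplasma gondii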
The depositor's hits bear a star; i = inactive; ! = not confirmed by another sample. The sample as a whole holds a higher share of hits than the screen did.

SMILES | Tg IFNy HTS
Cc1ccc(-c2cc(O)c3c(c2)CN(C(=O)c2cccc(F)c2)CCO3)s1 | -70.1*
O=C(COc1ccc(Cl)cc1)ON=C1C2CC3CC(C2)CC1C3 | -19.3
CCOC(=O)c1[nH]c(C)c(C(=O)OCC)c1C | 146.1
CN(C)CCN1C2(CCN(Cc3nccs3)C2)c2ccccc2S1(=O)=O (stereo not given) | 0.2
CN1CCN(c2ccc(NC(=O)Nc3ccc(C(F)(F)F)cc3)cc2)CC1 | 1.0
CN(Cc1cc(-c2ccncc2)no1)Cc1cc2ccccc2o1 | -0.4
Cc1ccc(NC(=O)c2nnn(Cc3nc(-c4ccc(OC(C)C)cc4)oc3C)c2C)c(C)c1 | -97.9*
CCN1C(=O)CCc2cc(NS(=O)(=O)Cc3ccc(Cl)cc3)ccc21 | -41.0
Cc1cnn(Cc2nc(-c3ccc(NC(=O)c4ccc(F)cc4Cl)cc3)oc2C)c1 | -45.1
Cn1c(Nc2ccc(C(F)(F)F)cc2)nc2cc(Oc3ccnc(-c4ncc(C(F)(F)F)[nH]4)c3)ccc21 | -72.5*
Cc1nc(-c2cn(C(C)C)c3ncccc23)sc1C(=O)N1CCCC(C)C1 (stereo not given) | -117.0*
O=c1sc2ccccc2n1CCCOc1ccccc1 | -9.6
Cc1cc(C)cc(N2CCN(Cc3nc[nH]c3C)CC2=O)c1 | -1.0
COc1ccc(-c2cn(C(=O)c3ccc(Cl)cc3)nc2C)cc1 | -21.7
COc1cc(CNCCc2ccccc2F)ccc1OCC(=O)N1CCCCC1 | -14.3
COc1ccc(-c2nc3c(s2)CN(S(=O)(=O)c2ccc(OC)cc2)CC3)cc1 | -3.7
CCc1nc(-c2cccc(C)c2)c(-c2ccnc(NC(=O)c3ccccc3)c2)s1 | -81.1*
O=C(Sc1c(Cl)cccc1Cl)N1CCOCC1 | 70.1
CC(=O)Nc1ccc(-c2nc(Cn3cc(C)cn3)c(C)o2)cc1 | 64.3
CC(C)CN1C(=O)CCc2cc(NS(=O)(=O)c3ccc(Cl)cc3)ccc21 | -80.1*
Cn1cnc2cc(C(=O)Nc3ccc4c(c3)nc(C(F)(F)F)n4C)ccc21 | -27.0
Cc1nc(OCC(=O)Nc2cc(Cl)ccc2C)c2ccccc2n1 | -7.7
Cc1ccc(NC(=O)CC(=O)N(C)CC2CCCCO2)cc1 (stereo not given) | 2.9
Cn1c(-c2ccccc2)cnc1NC(=O)c1nonc1N | -104.5*
Cc1ccc(N2C[C@@H](OCC(=O)N(C)C)[C@@H]3OCCC[C@@H]32)nn1 | -10.1
SMILES | Tg IFNy HTS
CC(C)C(NC(=O)CCc1cccnc1)c1nnc2n1CCNCC2 (stereo not given) | 10.2
CCN1CCOCC12CCN(c1ccc(C#N)cc1)CC2 | 13.2
CCCC(CCC)n1[nH]c(=O)c2c(C)cc(=O)[nH]c21 | -8.7
O=c1[nH]c2ccccc2nc1/C=C/c1cccs1 | -8.1
CN(C)c1ncncc1N1CCC(C(=O)N2CCC(N3CCCCC3)CC2)CC1 | -14.5
Cn1nc(CNc2ncccn2)c2c1CN(C(=O)c1ccccc1F)CC2 | -105.5*
CCOc1cccc(C2c3[nH]c4ccccc4c3CCN2C(=O)c2cccc(C)c2)c1 (stereo not given) | -112.5*
COc1cc(F)ccc1-c1cnc(N)cn1 | -1.8
COc1ccc2c3c(n(C)c2c1)[C@@H](CO)N(C)CC31CCN(S(=O)(=O)c2cccc(F)c2)CC1 | -46.6
CCOCC(=O)N1CCC2(CCC(=O)N2CCN2CCCC2)CC1 | -89.4*
COc1cccc(NC(=O)N[C@H]2CC[C@@H](CC(=O)N3CCN(C)CC3)O[C@@H]2CO)c1 | -31.7
Cc1noc(C)c1NC(=O)Nc1ccc2c(c1)C(=O)N([C@H](C)CO)C[C@H](C)[C@@H](CN(C)Cc1ccc3c(c1)OCO3)OCCCC[C@H](C)O2 | 107.8
CN(Cc1n[nH]c2c1CCCCC2)C(=O)c1ccc(-n2cnnn2)cc1 | 1.2
Cc1ccc(-c2cc(O)c3c(c2)CN(CC2CCCN2C)CCO3)s1 (stereo not given) | -5.8
COc1cccc(NC(=O)Nc2ccc(-c3nc(-c4ccc(C)cc4C)co3)cc2)c1 | 2.4
COC1COC2(CCN(C(=O)C3CC(F)(F)C3)CC2)C1 (stereo not given) | 34.4
O=C(COc1ccc2c(c1)OCO2)N1CCN(C(=O)c2ccco2)CC1 | 15.6
COc1cc2c(cc1OC)C(c1ccccc1Cl)N(c1ccc(C)cc1)C(=O)C2 (stereo not given) | -91.0*
C[C@H](CO)N1C[C@H](C)[C@@H](CN(C)CC2CCCCC2)OCc2cnnn2CCCC1=O | 91.1
Cc1cccc(C)c1NC(=O)c1nnn(Cc2nc(-c3ccc(Cl)cc3)oc2C)c1C | -122.3*
COc1ccc(NC(=O)N(C)C[C@H]2OCCCC[C@@H](C)Oc3ccc(NC(=O)c4ccncc4)cc3C(=O)N([C@H](C)CO)C[C@@H]2C)cc1 | i
Cc1nc(-c2cn(C(C)C)c3ncccc23)sc1C(=O)N1CCC2(CC1)OCCO2 | -67.2
Nc1cccc2c1CN(C1CCC(=O)NC1=O)C2=O (stereo not given) | 4.0
CCOC(=O)c1nc(Nc2ccc(OC)c(OC)c2)c2ccccc2n1 | 17.9
Cc1cccc(N2CCN(C(=O)CCC3Nc4c5ccccc5nc(=S)n4C3=O)CC2)c1C (stereo not given) | 4.1
SMILES | Tg IFNy HTS
CCOc1cccc(C2c3[nH]c4ccccc4c3CCN2C(=O)C2CCC2)c1 (stereo not given) | 482.8
COCCNC(=O)[C@H]1[C@H](CO)[C@H]2Cn3c(cccc3=O)[C@@H]1N2S(=O)(=O)c1ccccc1C | -0.1
CCC(CC)n1ncc(C)c1NC(=O)c1cccnc1OC | -58.8
CCOC(=O)c1cnc2ccc(C(=O)OC)cc2c1Nc1ccc(C(=O)O)cc1 | -46.9
CCOC1C2CCC1N(Cc1ccc(OC)cc1)C2 (stereo not given) | -56.5
Cc1ccc(C(=O)N2CC(C(=O)NCc3cccs3)C3(CCOCC3)C2)cc1 (stereo not given) | 274.6
CO[C@@H]1CCN(C(=O)c2ccnn2C)C[C@@H]1Cc1cccc(C)c1 | 3.9
COc1ccc(NC(=O)c2cc(=O)n3c(nc4ccccc43)s2)cc1 | 65.6
CCOC(=O)c1cnc(SCC(N)=O)nc1N | -10.1
CCc1ccc(-c2c(-c3ccccc3)ncn2CCS(C)(=O)=O)nc1 | 1.3
CCOC(=O)Cn1c(=O)c(-c2nc(-c3ccccc3)cs2)cn(C(C)C)c1=O | -58.4
C[C@H](CO)N1C[C@H](C)[C@H](CN(C)C(=O)CCC(F)(F)F)OCc2cnnn2CCCC1=O | 229.6
COCC1CC2(CCN(C(=O)N3CCCC3)CC2)CN1CC1CC1 (stereo not given) | 2.6
O=C1C(=O)N2C(=C1C(=O)N1CCOCC1)c1ccccc1CC21CCCCC1 | -96.3*
CCC[C@H](Nc1nc(-c2ccc(NC(=O)NCC)c(OC)c2)ncc1C)c1cccnc1 | -78.3*
O=C(c1csc(-c2ccc(N3CCCCC3)nc2)n1)N1CCN(c2ccccn2)CC1 | -17.7
CCC(C(=O)Nc1ccc(-c2nc(Cn3cccn3)c(C)o2)cc1)c1ccccc1 (stereo not given) | -13.2
COc1cc2c(cc1OC)C1c3ccccc3N(Cc3ccccc3)C(=O)N1CC2 (stereo not given) | -2.7
CCN(Cc1cncn1C)c1cccc(OCCOc2ccccc2OC)c1 | 354.7

Assay outcomes deposited in PubChem BioAssay by Broad Institute.
